Experimental data from paper PMC12136788.
Whole data set: some 5,800 sequences, median “enrichment r” near 0.54, cut for the highest 2% near 16. For the sample, the highest values were picked, then their nearest neighbours and some sequences at random.

B1: ENSG00000079335:stop:overlap|stop_codon|ENSG00000079335|stop_codon|NA|stop_codon (ssRNA)
RNA: GGGAGUUCUACAGUCCGACGAUCUUGGUGGAAAUCUUUCAAAAACACAAAACAUGGAACGAUUUGGAGAGGUAAGUUUUCCCUAGGAGAUUCUAUCUUCUUAAAACUGAUGUUCUGCAUUUGUUUCUCAGUUGGACCUAUAUACAACAGAGGAUUGAGCAUCA
B2: chr9:34635388:34635489:-|3pUTR|ENSG00000147955|msi1|FALSE|unique (ssRNA)
RNA: GGGAGUUCUACAGUCCGACGAUCGGGAUAUCCAUGCUUAUGUAUCCAAACACAGAGACCCAUGGGAACAAAUGAGACACAUAUAGAUACUGAGACCUGUGUGUACAGUAGGACCAUGCACUCACACCCAUCUGGAGAGGGAGCCAACAGAGGAUUGAGCAUCA
B3: chr12:54350855:54350965:+|3pUTR|ENSG00000111481|msi1|FALSE|unique (ssRNA)
RNA: GGGAGUUCUACAGUCCGACGAUCUUGCCCUGACAUUUUUGUAAAUUCUGUGCCCUUUGCUGUAGCUACACUUCAGAUUAAAGUAGGAGAAAGAAUGUGCUGAGUGUUUUCCUCCCUUUGCCUCUACCUGGCCCUCAUCCCAACCAACAGAGGAUUGAGCAUCA
B4: chr9:86945015:86945116:-|3pUTR|ENSG00000180447|msi1|FALSE|unique (ssRNA)
RNA: GGGAGUUCUACAGUCCGACGAUCUUGGUUUUGGAUAAGUUUGAGCCCUUGACCUUAAUUUCAUUGCUACCACUCUGAUCUCUUAGCACAUUUCUUAGGAUUAAGGGUCCAAAAAUGCUGAUCUAAGGGGUUGCCAUGGUGUUGCAACAGAGGAUUGAGCAUCA
B5: chr5:172042892:172042993:-|3pUTR|ENSG00000072786|msi1|total|mutant (ssRNA)
RNA: GGGAGUUCUACAGUCCGACGAUCGAUUCUCCCGCUUCAACCUUGAGCCGCUGGGACGACAGAUACAUGCUACUGCACCCAGCCCGGUUAAGGUUCUGUAUACUCUGUCUUUCUAAAGCAAUUCCCUGGAAAUUUUCUCAACAUCAACAGAGGAUUGAGCAUCA
B6: chr9:69711526:69711627:-|3pUTR|ENSG00000188647|unk|FALSE|unique (ssRNA)
RNA: GGGAGUUCUACAGUCCGACGAUCGAACUGCUGUAGUCUUCUGCAAUCAGUCUCUGUAUUGGUAUAUCCAGUACUAUCGGGUUUAGGUUCUUUUUAUUUUUCCUUAAAUCUUACUUGUUUCUAGCGUCUUAAGAGUGGUAAUGGCAACAGAGGAUUGAGCAUCA

target: MSI1 full-length (mouse, UniProt Q61474 1-362); assay: nsRBNS (natural sequence RNA bind-n-seq); RBNS binding buffer (assumed for nsRBNS): 25 mM Tris pH 7.5, 150 mM KCl, 3 mM MgCl2, 0.01% Triton X-100, 500 ug/ml BSA, 20 U/ml SUPERase-In, 4 C; UNK is unkempt and MSI1 is Musashi-1; names of the RNAs are library labels; protein concentration not given here; high values mean tight binding
Sequence (Q61474 whole entry): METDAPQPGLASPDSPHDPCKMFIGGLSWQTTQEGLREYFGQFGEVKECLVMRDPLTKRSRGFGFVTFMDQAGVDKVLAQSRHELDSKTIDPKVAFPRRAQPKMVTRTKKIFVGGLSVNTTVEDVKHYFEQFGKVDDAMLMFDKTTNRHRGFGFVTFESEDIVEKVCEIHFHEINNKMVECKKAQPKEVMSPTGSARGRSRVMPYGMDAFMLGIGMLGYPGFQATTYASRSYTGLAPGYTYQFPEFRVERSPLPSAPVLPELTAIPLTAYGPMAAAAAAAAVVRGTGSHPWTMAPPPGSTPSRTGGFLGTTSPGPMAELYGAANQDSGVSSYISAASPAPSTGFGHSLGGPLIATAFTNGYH

| Binder | binding signal [enrichment R] |
| --- | --- |
| B1 | 4.56 |
| B2 | 0.728 |
| B3 | 0.649 |
| B4 | 0.273 |
| B5 | 0.391 |
| B6 | 3.44 |
